In the library only some 2.9% were active in any assay of this set; here they are far more common.
SMARCA2 activ = SMARCA2 function activation, primary screen | MG213 cells, MMTV-luciferase reporter, dexamethasone, overnight | activation, % at 9.1 µM | 370,000 tested, 1% active | AID 652017; in the data active = activation above about 7.8%;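 note: 0% = vehicle wells and 100% = reference activator wells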
GAA850 FXN act = activators of GAA850 frataxin (FXN) promoter | HEK293 lucGAA850 FXN promoter luciferase reporter, 24 h; percent of 10 µM SAHA response | activation, % at 6 µM | 360,000 tested, 0.56% active | AID 540364;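 active = activation above the average of all compounds screened plus 3 SD, cutoff fixed separately per campaign, cut at about 7.5% in these data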;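 note: 0% = DMSO wells and 100% = 10 µM SAHA wells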
KLK7 zymogen act = activates the human kallikrein-7 zymogen; P49862; purified proKLK7, EDANS-DABCYL substrate fluorescence; 100% is mature enzyme control, 0% vehicle; 370,000 tested, 0.9% active; activation, % at 7 µM;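 active = activation above the mean of all tested compounds plus 3 SD, computed per campaign excluding outliers beyond control limits, cut at about 13% in these data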
Target sequence (P49862 whole entry, looked up): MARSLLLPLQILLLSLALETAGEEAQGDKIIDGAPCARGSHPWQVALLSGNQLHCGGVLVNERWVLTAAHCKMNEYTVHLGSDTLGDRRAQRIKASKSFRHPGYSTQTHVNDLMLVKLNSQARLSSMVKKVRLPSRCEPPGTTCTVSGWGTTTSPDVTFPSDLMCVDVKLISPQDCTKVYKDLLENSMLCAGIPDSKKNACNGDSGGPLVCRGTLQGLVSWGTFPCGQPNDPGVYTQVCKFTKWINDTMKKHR
FAS TE block = blocks the thioesterase domain of human fatty acid synthase; P49327; recombinant FAS-TE, OMFH fluorogenic substrate, fluorescence endpoint; inhibition, % at 15 µM; 360,000 tested, 0.67% active; AID 602261;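 active = compounds whose normalised, plate-corrected inhibition of enzyme fluorescence in the single-dose primary screen is 50% or more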;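 note: 0% = DMSO with enzyme and 100% = substrate without enzyme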
SMARCA2 conf = SMARCA2 activation, confirmation screen; shares compounds with SMARCA2 activ; MG213 cells, MMTV-luciferase with dexamethasone, luminescence, overnight; MG213 cells expressing E1A, Rb sequestered; DMSO wells 0%, reference activator 100%; activation, % at 9.1 µM; 3,500 tested, 30% active; AID 652260;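 active = activation above its plate's cutoff, the mean activation of tested wells plus 3 SD, cut at about 7.9% in these data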
GAL4-VP16 Luc = GAL4-VP16 reporter activation counter-screen; shares compounds with SMARCA2 activ; HEK293 GAL4-VP16 pG5luc reporter, luciferase luminescence; scaled: DMSO wells 0%, SAHA wells 100%; activation, % at 9.1 µM; 3,500 tested, 41% active; AID 686939;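 active = activation above the solvent-only control well mean plus 3 SD, averaged across control plates, cut at about 5.2% in these data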
* hit, by the source's call; nt = not tested or not shown.

SMILES	SMARCA2 activ	GAA850 FXN act	KLK7 zymogen act	FAS TE block	SMARCA2 conf	GAL4-VP16 Luc
C[C@@H]1COc2cc(N3CCC[C@H]3CO)ccc2S(=O)(=O)N1	8.0*	nt	0.1	-15.4	-4.2	-0.9
O=C(Nc1cc(-c2ccccc2)[nH]n1)c1ccccc1F	9.3*	2.2	0.2	-2.3	3.4	10.5*
COc1ccc(C)cc1NC(=O)C1CCN(S(=O)(=O)c2cccc3cccnc23)CC1	-0.4	-1.1	-0.6	7.9	nt	nt
Cc1csc(NC(=O)c2cc(C)on2)n1	10.6*	3.6	-0.6	-9.1	4.1	7.5*
COC(=O)[C@]12C[C@H](CC(=O)NCC34CC5CC(CC(C5)C3)C4)C(=O)N(Cc3ccco3)C1=C[C@H](C(C)C)O[C@@H]2C1CC1	-3.1	nt	0.3	nt	nt	nt
O=C(CCS(=O)(=O)c1cc2c(cc1Cl)NC(=O)CO2)NCCc1ccccc1	0.0	2.4	0.3	-6.1	nt	nt
Cc1cc(Cl)c2oc(C(=O)NCCC3CCCCO3)c(C)c2c1 (centres undefined)	8.9*	3.2	0.4	15.2	3.4	4.8
COC(=O)[C@@]1(Cc2ccc(F)cc2)[C@H]2c3cc(C(=O)N(C)C)n(Cc4ccc(OC)c(OC)c4)c3C[C@H]2CN1C(=O)c1ccccc1	1.1	nt	0.6	nt	nt	nt
c1ccc(CCn2nnc3ccccc32)cc1	1.3	5.6	-0.9	0.6	nt	nt
Cc1c(C(=O)Nc2ccncc2)oc2ccccc12	0.4	-0.7	-0.2	-5.3	nt	nt
CCOc1ccc(NC(=O)N2CCC(NC(=O)C(Cc3ccc(OC)c(OC)c3)NC(C)=O)CC2)cc1 (centres undefined)	-0.6	0.3	1.4	-6.4	nt	nt
COC(=O)Cc1c(C)nc2nc(-c3ccc(OC)cc3)[nH]n2c1=O	-0.5	-0.5	-0.5	-8.5	nt	nt
O=C(NNCc1ccccc1)c1ccccn1	14.6*	0.8	0.9	2.9	3.9	16.1*
Cn1c(=O)c2c(nc(SCCCC#N)n2Cc2ccccc2F)n(C)c1=O	-1.4	0.1	0.1	-0.1	nt	nt
Cc1ccc(CN=C(Nc2ccccc2)NC2CCCCC2)cc1	-2.7	-2.9	-0.3	-3.4	nt	nt
CCN1CCN(c2ccc(NC(=O)c3cc4ccccc4cc3OC)cc2C)CC1	12.3*	3.3	-1.7	5.0	8.1*	12.5*
FC(F)(F)Oc1ccc(Nc2nc3ccccc3o2)cc1	1.6	4.3	0.6	0.5	nt	nt
Nc1nc(COc2ccc(Cl)cc2)cs1	10.2*	5.2	0.2	-6.1	4.5	4.2
C=C(C)C(=O)OC1(C(F)(F)F)Oc2cc(C)ccc2NC1=O (centres undefined)	21.0*	6.6	0.6	-6.0	-4.9	4.8
COc1ccc(C(=O)NNC(=S)NC(=O)c2ccc(Cl)cc2)cc1	-7.3	nt	-0.2	nt	nt	nt
O=C(Nc1nc2ccccc2n1CCN1CCCC1)c1ccc(Cl)cc1	9.1*	1.9	-1.2	-3.9	18.1*	13.5*
CCOC(=O)CCCCCC(=O)Nc1ccc2c(c1)C(=O)N([C@@H](C)CO)C[C@H](C)[C@H](CN(C)C(=O)NC(C)C)OCCCC[C@H](C)O2	-3.7	-0.4	0.3	-0.7	nt	nt
CN1C/C(=C/c2ccccc2[N+](=O)[O-])C(=O)/C(=C\c2ccccc2[N+](=O)[O-])C1	26.2*	6.0	0.3	-6.4	-15.5	5.1*
CCS(=O)(=O)c1ccc(O)c(NC(=O)COc2ccc(OC)cc2)c1	8.1*	1.0	-0.7	-7.3	-1.8	-1.3
Cc1csc(NC(=O)c2ccc[nH]c2=O)n1	9.1*	5.1	0.7	-6.4	13.4*	9.8*
SMILES	SMARCA2 activ	GAA850 FXN act	KLK7 zymogen act	FAS TE block	SMARCA2 conf	GAL4-VP16 Luc
Cn1nc(C(C)(C)C)cc1C(=O)N1CCCCC1c1cc(C(=O)Nc2cccc(C#N)c2)no1 (centres undefined)	-3.7	-1.4	0.2	8.2	nt	nt
O=C(NCCCn1ccnc1)c1ccc(Cl)cc1[N+](=O)[O-]	-2.0	0.3	-0.7	-7.4	nt	nt
CCOC(=O)NC(=O)COC(=O)CCCSc1nc2ccccc2s1	-4.6	-1.0	-0.2	0.2	nt	nt
COc1cc(/C=N/NS(=O)(=O)c2ccc(C)cc2)ccc1OCc1ccc(C(=O)O)cc1	9.4*	4.4	0.4	-10.5	18.5*	13.6*
CSc1nc(SCC(=O)NC(c2ccccc2)c2ccccc2)c2c3c(sc2n1)CN(C)CC3	12.4*	3.2	0.6	-2.1	-4.5	-0.3
CCc1ccc2[nH]c(O)c(N=NC3=NC(=O)CS3)c2c1	-5.0	-2.5	-0.6	-3.3	nt	nt
CC(=O)c1ccc(N2C(=O)C3C(C2=O)C(C(=O)c2ccc(Cl)cc2)N2CCCC32)cc1 (centres undefined)	3.0	nt	-0.5	nt	nt	nt
CCCNC(=O)C1(C)CCN1C(=O)C/C=C/c1ccccc1 (centres undefined)	-3.5	0.9	0.1	-7.1	nt	nt
Cc1csc(NC(=O)c2cnccn2)n1	0.6	-1.8	-0.4	-9.3	nt	nt
Clc1ccc(-n2ncc3c(NCc4ccccn4)ncnc32)cc1	11.5*	5.0	0.3	-8.1	11.3*	6.0*
COc1cccc(C(=O)NC2CC(C)(C)Cc3c2cnn3-c2cccc(F)c2)c1OC (centres undefined)	-4.0	1.1	-0.3	6.1	nt	nt
C[C@@H]1CCCCO[C@H](CN(C)S(=O)(=O)c2cn(C)cn2)[C@H](C)CN([C@@H](C)CO)C(=O)c2cc(NC(=O)c3ccccc3)ccc2O1	-2.2	-0.5	0.0	-7.2	nt	nt
COc1cc(CNCc2ccco2)cc(OC)c1O	0.5	1.1	-0.3	-2.7	nt	nt
Cc1ccc(C)c(NC(=S)N(Cc2cccc(Br)c2)CC2CCC(C(=O)O)CC2)c1 (centres undefined)	-1.9	0.2	-0.1	-2.0	nt	nt
O=C(COc1ccccc1CNCc1ccccc1)Nc1ccccc1	9.9*	-5.5	-0.1	-1.0	3.2	0.6
Cc1onc(-c2c(Cl)cccc2Cl)c1C(=O)N1CCSCC1	-0.8	1.2	-0.9	-7.2	nt	nt
Cn1cccc1/C=C(\C#N)C(N)=S	-3.4	0.6	-0.3	-0.9	nt	nt
N#C/C(=C\c1ccccc1C(F)(F)F)C(=O)Nc1ccccc1	-1.7	1.5	-0.6	36.5	nt	nt
COc1ccccc1CCn1c(N)c(C#N)c2nc3ccccc3nc21	-1.7	0.7	-69.8	2.4	nt	nt
O=C1NC(c2ccncc2)Nc2ccccc21 (centres undefined)	-1.5	0.6	-0.3	nt	nt	nt
COc1ccccc1CN(C)C(=O)c1ccc(S(=O)(=O)NCc2ccco2)cc1	11.4*	-1.8	0.1	-3.8	1.2	3.2
COc1cccc(NC(=O)c2nc(SC)ncc2Cl)c1	-1.9	2.4	-0.7	0.3	nt	nt
CCCCn1c(N)c(N(CC)C(=O)c2cc(S(=O)(=O)N3CCN(CC)CC3)ccc2Cl)c(=O)[nH]c1=O	-0.8	-0.8	0.2	-0.7	nt	nt
COC(=O)c1ccccc1NC(=O)N1CCc2ccc(NC(=O)c3ccccn3)cc2C1	8.1*	3.0	-0.1	20.7	5.7	7.5*
COc1ccc(C(=O)Cc2ccc3c(c2)OCO3)c(O)c1	8.2*	4.3	8.2	-11.3	1.1	8.9*

Compound activity (PubChem BioAssay)
